Measured values: PubChem BioAssay AID623901 (Broad Institute, 2012)
In all, about 340,000 compounds went through this assay and about 470 (0.14%) were called active. For the sample, actives were picked, then their nearest neighbours and some compounds at random. Unmarked numbers belong to inactive results.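 The calls were made as follows: active = mean activation of 30% or more, with every replicate also reaching 30%; inconclusive = mean activation of 30% or more but some replicate falls short; inactive = the rest.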

Assay: small molecules raising miR-122 sensor signal – cell-based, Huh7 psiCHECK-miR122, Renilla luciferase, single point, primary screen (AID 623901);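 also: 0% = median of neutral control wells and 100% = median of positive control wells; higher luciferase signal means stronger suppression of miR-122 activity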
Conditions: 48 h, at 12.5 µM, hits give high values

**Q.** Which activation does the source give for `CCCNC(=O)N(C)C[C@@H]1Oc2ncc(C#CC(C)C)cc2C(=O)N([C@H](C)CO)C[C@H]1C` here?
**A.** Its activation is 10.4%.

**Q.** With `CCC(=O)Nc1ccc2c(c1)C(=O)N(C)C[C@@H](OC)[C@@H](C)CN(Cc1ccccc1OC)[C@H](C)CO2` as the compound, how does the activation read?
**A.** The activation was -2.97%.

**Q.** With `C[C@H]1CN([C@@H](C)CO)C(=O)c2cc(-c3ccccc3F)cnc2O[C@@H]1CN(C)C(=O)C1CCCCC1` as the compound, how does the activation read?
**A.** The activation was 4.49%.

**Q.** For `C[C@@H]1CN([C@H](C)CO)S(=O)(=O)c2ccc(C#CC3(O)CCCC3)cc2O[C@@H]1CN(C)C(=O)c1cccnc1`, which activation is on record?
**A.** Its activation is 44% (active).

**Q.** With `O=C(CNCCC1=CCCCC1)Nc1ccccc1N1CCCCCC1` as the compound, how does the activation read?
**A.** The activation was 76.7% (active).

**Q.** With `Cc1ccc(OCC(=O)Nc2cccc3c2CCCC3)cc1C` as the compound, how does the activation read?
**A.** Its activation is -94.9%.

**Q.** With `C/C=C/c1ccc2c(c1)O[C@@H](CN(C)S(C)(=O)=O)[C@@H](C)CN([C@H](C)CO)S2(=O)=O` as the compound, how does the activation read?
**A.** The activation was 3.54%.

**Q.** Which activation does the source give for `Cn1cnc([N+](=O)[O-])c1Sc1ccccc1` here?
**A.** The activation was -217%.

**Q.** With `C[C@H](O)C#Cc1ccc2c(c1)O[C@H](CN(C)C)[C@@H](C)CN([C@H](C)CO)S2(=O)=O` as the compound, how does the activation read?
**A.** Its activation is 4.16%.

**Q.** For `CC(C)CC#Cc1cnc2c(c1)C(=O)N([C@H](C)CO)C[C@H](C)[C@H](CN(C)C(=O)Nc1ccccc1F)O2`, which activation is on record?
**A.** Its activation is 4.61%.

**Q.** With `COCC(=O)N(C)C[C@H]1Oc2cc(Br)ccc2S(=O)(=O)N([C@H](C)CO)C[C@H]1C` as the compound, how does the activation read?
**A.** The activation was -1.48%.

**Q.** For `O=C1c2ccccc2C2=Nc3ccccc3SC(c3ccccc3F)C12` (centres undefined), which activation is on record?
**A.** Its activation is -162%.

**Q.** Which activation does the source give for `CCC(=O)N(C)C[C@H]1Oc2ncc(C#C[C@@H](C)O)cc2C(=O)N([C@@H](C)CO)C[C@H]1C` here?
**A.** Its activation is 2.8%.

**Q.** Which activation does the source give for `COCC#Cc1cnc2c(c1)C(=O)N([C@@H](C)CO)C[C@H](C)[C@@H](CN(C)Cc1ccccc1)O2` here?
**A.** Its activation is -2.07%.

**Q.** Which activation does the source give for `CN1C[C@@H]2[C@H](c3ccccc31)[C@@H](CO)N2C(=O)Nc1ccccc1` here?
**A.** Its activation is 41.7% (active).

**Q.** For `CNC[C@@H]1Oc2cc(-c3ccccc3OC)ccc2S(=O)(=O)N([C@H](C)CO)C[C@H]1C`, which activation is on record?
**A.** Its activation is -5.6%.

**Q.** For `COc1ccc(F)cc1S(=O)(=O)Nc1ccc2c(c1)OCO2`, which activation is on record?
**A.** The activation was -99.7%.

**Q.** Which activation does the source give for `CNC[C@@H]1Oc2cc(C#CC3CCCC3)ccc2S(=O)(=O)N([C@@H](C)CO)C[C@@H]1C` here?
**A.** The activation was 32.4% (active).

**Q.** Which activation does the source give for `CCOC(=O)c1c(S(=O)(=O)Nc2cccc(Cl)c2)c(C)n(C)c1C` here?
**A.** Its activation is -92%.

**Q.** For `C[C@H]1CN([C@@H](C)CO)C(=O)c2cc(-c3cccc(F)c3)cnc2O[C@@H]1CN(C)S(C)(=O)=O`, which activation is on record?
**A.** Its activation is -3.18%.

**Q.** Which activation does the source give for `CNC[C@@H]1Oc2cc(-c3ccccc3OC)ccc2S(=O)(=O)N([C@@H](C)CO)C[C@H]1C` here?
**A.** The activation was -2.47%.

**Q.** Which activation does the source give for `CC(C)C#Cc1ccc2c(c1)O[C@@H](CN(C)C(=O)CN(C)C)[C@@H](C)CN([C@H](C)CO)S2(=O)=O` here?
**A.** The activation was 1.71%.

**Q.** For `CO[C@H]1CN(C)C(=O)c2ccc(NC(=O)Nc3ccc(F)cc3)cc2OC[C@@H](C)NC[C@H]1C`, which activation is on record?
**A.** Its activation is -0.877%.

**Q.** For `O=C(Nc1cc(S(=O)(=O)Nc2ccc(Cl)cc2)ccc1O)c1ccc(F)cc1F`, which activation is on record?
**A.** The activation was -118%.

**Q.** Which activation does the source give for `Cc1cc(C(C)(C)C)cc(S(=O)(=O)Nc2ccc(C(=O)O)cc2)c1C` here?
**A.** Its activation is -165%.

**Q.** For `O=C(Cc1ccccc1)N1C[C@@H]2[C@H](c3ccccc31)[C@@H](CO)N2C(=O)Nc1ccc(F)cc1`, which activation is on record?
**A.** The activation was -92.3%.

**Q.** With `CC(C)c1cc(C(=O)O)n[nH]1` as the compound, how does the activation read?
**A.** The activation was -143%.

**Q.** With `COc1ccc(C(C#N)Nc2ccc(C)cc2)cc1` (centres undefined) as the compound, how does the activation read?
**A.** The activation was 49.7% (active).

**Q.** For `COCC#Cc1cnc2c(c1)C(=O)N([C@@H](C)CO)C[C@@H](C)[C@@H](CN(C)S(=O)(=O)c1cccc(OC)c1)O2`, which activation is on record?
**A.** The activation was -3.48%.

**Q.** With `CCC(=O)N(C)C[C@@H]1Oc2cc(C#Cc3cccnc3)ccc2S(=O)(=O)N([C@H](C)CO)C[C@@H]1C` as the compound, how does the activation read?
**A.** Its activation is -5.93%.

**Q.** For `CCCN(C)C[C@H]1Oc2ncc(-c3ccccc3OC)cc2C(=O)N([C@H](C)CO)C[C@H]1C`, which activation is on record?
**A.** The activation was -2.24%.

**Q.** With `COc1ccccc1C#Cc1ccc2c(c1)O[C@@H](CN(C)Cc1cncnc1)[C@H](C)CN([C@@H](C)CO)S2(=O)=O` as the compound, how does the activation read?
**A.** The activation was 8.43%.

**Q.** Which activation does the source give for `C[C@@H]1CN([C@H](C)CO)S(=O)(=O)c2ccc(C#Cc3ccccc3F)cc2O[C@@H]1CN(C)C(=O)c1ccc2c(c1)OCO2` here?
**A.** Its activation is 48.9% (active).

**Q.** Which activation does the source give for `CCN1CCN(C(c2cccnc2)c2cc(Cl)c3cccnc3c2O)CC1` (centres undefined) here?
**A.** The activation was 49.7% (active).
